Assay outcomes deposited in PubChem BioAssay by several laboratories.
This is a sample that favours compounds with a hit; in the whole collection about 4.3% have one here.
Wnt act – Wnt/beta-catenin pathway activation; Wnt/beta-catenin reporter cell assay, activator, plate reader; 300,000 compounds, 1.2% hits; activation, % at 9.35 µM; in the data active = activation above about 30%, passing the limit was not always enough; inconclusive = no clear call, values can overlap the other calls;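 also: 0% = neutral control wells and 100% = positive control wells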
MITF TRPM1 HTS – increases MITF-driven TRPM1 promoter luciferase signal | activation, % at 12.5 µM | SK-MEL-5 TRPM1-promoter luciferase, 24 h; % of positive control, neutral wells = 0 | 300,000 compounds, 0.75% hits;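 active = mean activation of at least 80% with every replicate also reaching 80%; inconclusive = mean reaches 80% but some replicate falls short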;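 also: 0% = neutral control wells and 100% = parthenolide positive control wells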
SMARCA2 act – increases SMARCA2 function in MMTV reporter cells | MG213 cells, MMTV-luciferase reporter, dexamethasone, overnight | activation, % at 9.1 µM | 370,000 compounds, 1% hits | AID 652017; in the data active = activation above about 7.8%;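 also: 0% = vehicle wells and 100% = reference activator wells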
HSF1 activator – increases HSF-1 driven luciferase reporter signal. NIH3T3-HGL HSF-1 luciferase reporter, MG132, 8 h; 100% = twice DMSO control signal. activation, % at 9 µM. 300,000 compounds, 1.7% hits. AID 504408;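 active = mean replicate activation of at least 50% with a set share of replicates each reaching 50%; inconclusive = only one of those two conditions met; inactive = mean below 50% and too few replicates reaching it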;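 also: 0% = median of the neutral control wells and 100% = twice that signal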
HSF1 inhib – HSF1 inhibition; AID 2098; NIH3T3-HGL HSE-luciferase, MG132-induced, luminescence 8 h; active compounds read low; activity change, negative = inhibition, % at 7.5 µM (by protocol); 300,000 compounds, 0.77% hits;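 active = more than half of replicate wells show activity change below -50%, luminescence cut by over half; inconclusive = some wells, but at most half, below -50%; inactive = no replicate well below -50%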;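 also: luciferase reports HSF-1 transcriptional activity via heat shock element; 0% = median of DMSO wells and -100% = zero luminescence signal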
esBAF inh – SWI/SNF esBAF complex inhibition | mouse ES cells, Bmi1-luciferase knock-in reporter, 24 h; 100% = twice the neutral-well signal | reporter increase, % at 12.5 µM | 350,000 compounds, 2% hits; in the data active = activation above about 40%; inconclusive = no clear call, values can overlap the other calls;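 also: 0% = median of the plate's neutral control wells and 100% = double that signal; a rise in the Bmi1 reporter signal indicates esBAF inhibition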
esBAF Ring1 qPCR – confirmation of esBAF inhibitors: Ring1 de-repression in mouse ESCs; shares compounds with esBAF inh; mouse ESC E14, Ring1 mRNA RT-qPCR fold change; fold change at 33 µM; 550 tested, under 10 active; AID 743176;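 active = Ring1 gene expression raised more than 2-fold over untreated cells in both replicates at either tested dose; inconclusive = only one replicate above 2-fold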;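 also: Ring1 transcript normalised to actin housekeeping signal by TaqMan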
Fgf4 repress – confirmation of esBAF inhibitors: Fgf4 repression in mouse ESCs | shares compounds with esBAF inh | mouse ESC E14, Fgf4 mRNA qPCR fold change; active compounds read low | Fgf4 expression fold change at 33 µM | 550 compounds, 4% hits | AID 743177;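 active = Fgf4 expression under 0.8 fold of control in both repeat measurements at one or both tested doses; inconclusive = under 0.8 fold in just a single repeat measurement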;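 also: Fgf4 transcript normalised to actin in duplex TaqMan qPCR; cells exposed to compound for 24 h before lysis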
esBAF Bmi1 qPCR – esBAF inhibition confirmed by Bmi1 de-repression. 550 tested, under 10 active. fold change at 33 µM. mouse ESE14 ES cells, Bmi1 mRNA qPCR fold; active compounds read high. shares compounds with esBAF inh;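 active = Bmi1 expression fold change above 6 at either tested concentration, seen in replicate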;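 also: higher fold means more Bmi1 de-repression and stronger esBAF inhibition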
A549 tox SP – kills or reduces viability of A549 cells | shares compounds with esBAF inh | 550 tested, under 10 active | cell viability change % (negative = cytotoxic), % at 25 µM, hits read low | A549 cytotoxicity, plate reader | AID 743188; call rule not given here
HepG2 tox SP – HepG2 cell cytotoxicity at single point | shares compounds with esBAF inh | plate reader; active compounds read low | activity change, negative = inhibition, % at 25 µM | 550 compounds, 4% hits | AID 743189; in the data active = activity change below about -50%
HEK293 cytotox SP – cytotoxicity in HEK293 cells; shares compounds with esBAF inh; plate reader; activity change, negative = inhibition, % at 25 µM, hits read low; 550 compounds, 3% hits; in the data active = activity change below about -38%, passing the limit was not always enough
Active calls of the source: *; ? = inconclusive; . = not tested or not shown.

SMILES	Wnt act	MITF TRPM1 HTS	SMARCA2 act	HSF1 activator	HSF1 inhib	esBAF inh	esBAF Ring1 qPCR	Fgf4 repress	esBAF Bmi1 qPCR	A549 tox SP	HepG2 tox SP	HEK293 cytotox SP
CC(=O)NCCN=Cc1sc2ccccc2c1O	18	-2	-3	-11	-3	14	.	.	.	.	.	.
CCC(=O)c1ccc(N2CCCC2)c(F)c1	.	.	0	16	9	57*	1.1	0.91	1.4	-4	-21	-11
CC(C)NC(=O)N(C)C[C@@H]1Oc2ccc(NC(=O)Nc3ccc4c(c3)OCO4)cc2C(=O)N([C@H](C)CO)C[C@H]1C	.	.	.	.	.	3	.	.	.	.	.	.
Fc1ccccc1NC(=S)N1CCC(c2ccccc2)C1 (stereo unspecified)	48*	109*	7	21	30	82*	1.2	0.98	1.5	-14	3	-19
Cc1nnc(NC(=O)c2ccco2)s1	-3	1	6	-7	-2	6	.	.	.	.	.	.
CN1CCN(c2ccc(NC(=O)Cc3ccccc3)cc2)CC1	27	67	2	-3	11	14	.	.	.	.	.	.
CCC(=O)c1ccc(N2CCCCCC2)c(F)c1	.	54	1	50	13	74*	1.1	1.1	1.3	-17	20	-15
Fc1ccc2cc(-c3ccsc3)ncc2c1	36*	73	6	.	.	60*	1.3	0.82	1.6	2	-2	-6
C[C@@H]1CCCCO[C@@H](CN(C)C(=O)c2ccncc2)[C@@H](C)CN([C@H](C)CO)C(=O)c2cc(NS(=O)(=O)c3cn(C)cn3)ccc2O1	.	.	.	.	.	-2	.	.	.	.	.	.
COc1ccc(-c2cnc(C(O)c3ccccc3)[nH]2)cc1 (stereo unspecified)	0	.	-1	.	.	65*	1.3	1	1.3	11	13	-2
Cc1noc(C)c1NC(=O)N(C)C[C@@H]1Oc2ccc(NC(=O)Cc3cn(C)c4ccccc34)cc2C(=O)N([C@H](C)CO)C[C@@H]1C	.	.	.	.	.	-2	.	.	.	.	.	.
COCCNC(=O)C[C@H]1CC[C@H](NS(=O)(=O)c2ccc(C)cc2)[C@H](CO)O1	.	.	.	.	.	2	.	.	.	.	.	.
O=C(/C=C/C=C/c1ccc2c(c1)OCO2)N1CCCCC1	1	98*	4	.	.	51*	.	.	.	.	.	.
O=C(Nc1cccc(F)c1)N1C[C@H]2[C@@H](c3ccccc31)[C@@H](CO)N2C(=O)Cc1ccccc1	.	.	.	.	.	4	.	.	.	.	.	.
Cc1c(Cl)cccc1NC(=O)Nc1cccnc1	4	10	0	-3	-5	5	.	.	.	.	.	.
CC(C)(C)Nc1nc(Cl)nc(Nc2ccccc2)n1	9	.	2	28	19	59*	1.3	?	1.6	-10	1	-14
CCOc1cccc2cc(-c3csc(NC(=O)CCC(=O)NCCCN4CCC(C)CC4)n3)c(=O)oc12	.	.	.	?	23	.	.	.	.	.	.	.
Cc1ccn2cc(C(=O)Nc3nnc(C)s3)nc2c1	7	?	1	10	6	55*	1	0.97	1.6	-9	-16	-6
Cc1oc(-c2ccccc2)cc1C(=O)Nc1ccccc1	.	-1	-4	-14	0	14	.	.	.	.	.	.
Cc1noc(C)c1NC(=O)Nc1cccc2c1O[C@@H](CN(C)CC1CC1)[C@H](C)CN([C@H](C)CO)C2=O	.	.	.	.	.	0	.	.	.	.	.	.
Oc1ccccc1C=NN1CCCCCC1	-1	69	-1	.	.	77*	1.2	0.81	1.4	-4	20	2
CCOc1cccc(C2C(C(=O)c3cccs3)=C(O)C(=O)N2Cc2cccnc2)c1 (stereo unspecified)	0	-5	-1	4	4	3	.	.	.	.	.	.
CN(C)c1ccc(N=Cc2nc(-c3ccccc3)oc2OC(=O)c2cccc(Br)c2)cc1	.	68	6	19	19	63*	1.4	1	1.5	0	-34	-10
CCS(=O)(=O)c1ncc(Cl)c(C(=O)Nc2ccc(S(=O)(=O)N3CCC(C)CC3)cc2)n1	-19	-96	-13	-85	-85*	-90	.	.	.	.	.	.
Cc1ncsc1C(=O)Nc1nc2c(s1)CC(C)CC2 (stereo unspecified)	32*	54	5	49	39	11	.	.	.	.	.	.
SMILES	Wnt act	MITF TRPM1 HTS	SMARCA2 act	HSF1 activator	HSF1 inhib	esBAF inh	esBAF Ring1 qPCR	Fgf4 repress	esBAF Bmi1 qPCR	A549 tox SP	HepG2 tox SP	HEK293 cytotox SP
Cc1cc(N2CCOCC2)nc2ccc(NC(=O)CCC(=O)N3CCN(c4ccccc4F)CC3)cc12	13	120*	1	26	10	74*	0.86	1.1	1	7	7	5
Cc1ccccc1NC(=O)Nc1ccc2c(c1)C(=O)N(C)[C@@H]1CC[C@H](CC(=O)O)O[C@@H]1CO2	.	.	.	.	.	1	.	.	.	.	.	.
O=C(CNC(=O)c1ccccc1F)Nc1ccc2c(c1)OCO2	-3	67	4	.	.	62*	1.1	0.88	1.5	-15	-9	-13
NC(=O)c1ccc(CSc2nc3ccccc3s2)cc1	19	55	2	43	30	54*	1.4	0.87	1.7	-8	6	-12
Cn1c(N)c(C(=O)N/N=C/c2ccccc2)sc1=S	-1	.	-1	12	4	.	.	.	.	.	.	.
Cc1cc(NC(=O)Nc2ccc3c(ccn3C)c2)sn1	25	106*	6	0	1	81*	1.5	0.94	1.5	-2	1	-11
C[C@@H]1CCCCO[C@H](CN(C)C(=O)c2ccncc2)[C@@H](C)CN([C@@H](C)CO)C(=O)c2cc(N(C)C)ccc2O1	.	.	.	.	.	-5	.	.	.	.	.	.
CC1(C)C=Cc2cc(-c3coc4cc(O)cc(O)c4c3=O)cc(O)c2O1	23	35	5	-1	4	68*	1.4	0.97	1.4	7	-41	-8
c1coc(CNc2c3c(nc4ncnn24)CCCC3)c1	3	-6	-2	-8	2	.	.	.	.	.	.	.
Cn1c2ccccc2c(=O)c2cc(C#Cc3ccsc3)ccc21	24	63	3	20	8	62*	1.1	?	1.4	-4	8	-6
CO[C@H]1CN(C)C(=O)c2cc(NS(=O)(=O)CC(F)(F)F)ccc2OC[C@@H](C)N(Cc2cccnc2)C[C@@H]1C	.	.	.	.	.	0	.	.	.	.	.	.
Cc1nc2nc(-c3ccc(Cl)cc3)cn2nc1C	.	-4	6	18	8	.	.	.	.	.	.	.
